# Test results: PubChem BioAssay (NCATS)
# Results filed as inconclusive are left out. Calls of active or inactive are those of the source. Calls come from the whole dose curve; as a rule, active = well fitted cell-killing curve with a large enough effect; inconclusive = small, poorly fitted or top-dose-only effect; inactive = flat fitted curve, though single readings scatter.
# Test: qHTS of pediatric cancer cell lines to identify multiple opportunities for drug repurposing: Primary screen for DAOY cells (AID 1347090); note: nearly all actives have a fitted effect of over 55% in size;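 for activity change, negative = cytotoxic: plate controls were DMSO for no effect and bortezomib for full effect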
# Settings: DAOY medulloblastoma viability, CellTiter-Glo luminescence, 48 h; series mostly up to 46 µM; activity change, negative = cytotoxic: at the top concentration
# Excerpt: Drug repurposing or repositioning has been offered as a strategy for drug development in oncology programs. This approach has special potential for childhood cancers and other rare or orphan diseases, where the expected return on new drug development has been a disincentive to pharmaceuticals.
# In this project we exploit the poly-pharmacology of drugs to discover new indications via phenotypic screening of a panel of 19 well-characterized cell lines derived from solid tumors seen in children and adolescents. The goal is to identify approved drugs with previously unrecognized anticancer properties that has the potential to reveal new mechanisms and biological processes involved in carcinogenesis or drug resistance. We employed a titration-based paradigm (quantitative high-throughput screening or qHTS), where all compounds were tested at multiple concentrations for their effect on cell viability. Concentration-response curves (CRCs) were derived directly from the primary screen, and both potency and efficacy values were used to identify compounds with robust bioactivity profiles. We screened the NIH Chemical Genomics Center (NCGC) Pharmaceutical Collection (NPC) and Mechanism Interrogation Plate (MIPE) small molecule collections of approved and investigational compounds against these cell lines; and measured metabolically active cells after 48 hours of compound treatment as a proxy for cell viability.
# Assay Submitter: Nathalia J. Martinez, National Center for Advancing Translational Sciences, National Institutes of Health, Rockville, MD, USA; email: natalia.martinez@nih.gov
# [1] Shen, M et al. Quantitative high-throughput phenotypic screening of pediatric cancer cell lines identifies multiple opportunities for drug repurposing. Oncotarget 2017 Dec 19;9(4):4758-4772. PMID 29435139.
# The cells were obtained from University of North Carolina (UNC), Pediatric Preclinical Testing Program (PPT), and Coriell Institute (CI).
# qHTS cell viability assay:
# Cells were assayed in growth media at a density of 500-1,000 cells/well. Five microliters of cells were dispensed into 1,536-well, white, solid-bottom, TC-treated plates (Greiner Bio One) using a multidrop dispenser and incubated at 37 degrees C, 5% CO2, under a humidified atmosphere for 5 hours. Twenty-three nanoliters of compounds and controls (neutral control DMSO or positive control bortezomib at final concentration of 2.3 µM) were subsequently transferred by Kalypsys pintool. For primary screens, the MIPE collection was tested at 11-point dilutions (final concentrations range from 0.78 nM to 46 µM) and the NPC collection at 8-point dilutions (final concentrations range from 0.59 nM to 46 µM). Compounds tested in follow-up screens were assayed at 11-point dilutions. Cells were incubated for 48 hours, followed by addition of 3 uL of CellTiter-Glo (Promega). After a 15 min incubation at room temperature, samples were analyzed for luminescence intensity using a ViewLux High-throughput CCD imager equipped with clear filters.
# Potency is the fitted concentration of half-maximal effect.
SMILES,"activity change, negative = cytotoxic",Potency
CC(C)(C)C(=O)NCCCC(=O)O,5.21% (inactive),
CCCCc1ncc(/C=C(\Cc2cccs2)C(=O)O)n1Cc1ccc(C(=O)O)cc1,-5.72% (inactive),
O=C1O[C@H](CO)[C@@H](O)[C@H](O)[C@H]1O,8.04% (inactive),
NC(N)=NCCC[C@H](N)C(=O)O,-2.71% [at 4.84 µM] (inactive),
CN1CCOC(c2ccccc2)c2ccccc2C1 (stereo not given),7.55% (inactive),
OC[C@H]1O[C@@H](O[C@@H]2[C@@H](CO)O[C@](O)(CO)[C@H]2O)[C@H](O)[C@@H](O)[C@H]1O,-0.856% (inactive),
NC(=O)N/N=C/c1ccc([N+](=O)[O-])o1,,inactive
CSc1ccc2c(c1)C(N1CCN(C)CC1)Cc1ccccc1S2 (stereo not given),-6.8% (inactive),
Cc1cc2nc3c(=O)[nH]c(=O)nc-3n(C[C@H](O)[C@H](O)[C@H](O)CO)c2cc1C,3.76% [at 16.1 µM] (inactive),
O=C1N=C(O)CN1/N=C/c1ccc(-c2ccc([N+](=O)[O-])cc2)o1,1.83% (inactive),
COc1ccc2cc1Oc1ccc(cc1)C[C@H]1c3c(cc4c(c3Oc3cc5c(cc3OC)CCN(C)[C@@H]5C2)OCO4)CCN1C,-22.9% (inactive),
NCCNCCNCCN,10.6% (inactive),
CCN(CC)CCSC(=O)C(c1ccccc1)c1ccccc1,-3.97% (inactive),
CC1(C)OC(=O)NC1=O,2.85% (inactive),
O=c1cc[nH]c(=S)[nH]1,-32.4% (inactive),
O=c1cc(CO)occ1O,2.54% (inactive),
OCc1cc(C(O)CNCCCCCCOCCCCc2ccccc2)ccc1O (stereo not given),-5.85% (inactive),
CCCCN(CCCC)CCCOC(=O)c1ccc(N)cc1,-0.771% (inactive),
CCC(=O)c1ccc(O)cc1,3.97% (inactive),
CC1=C(C/C=C(\C)CCC[C@H](C)CCC[C@H](C)CCCC(C)C)C(=O)c2ccccc2C1=O,-6.95% (inactive),

SMILES,"activity change, negative = cytotoxic",Potency
CCN(CC)C(C)CN1c2ccccc2Sc2ccccc21 (stereo not given),12.2% (inactive),
CCCCN(CCCC)CC(O)c1cc(Cl)cc2c1-c1ccc(Cl)cc1/C2=C/c1ccc(Cl)cc1 (stereo not given),4.4% (inactive),
Oc1ccc(C(O)CNCCCCCCNCC(O)c2ccc(O)c(O)c2)cc1O (stereo not given),-6.91% (inactive),
CO/N=C(\C(=O)N[C@@H]1C(=O)N2C(C(=O)O)=C(CSc3nc(=O)c(O)nn3C)CS[C@H]12)c1csc(N)n1,3.98% (inactive),
CC[C@H]1CN2CCc3cc(OC)c(OC)cc3[C@@H]2C[C@@H]1C[C@H]1NCCc2cc(OC)c(OC)cc21,,1.06 µM (active)
Nc1ccc(S(=O)(=O)Nc2ccccc2)cc1,4.6% (inactive),
c1ccc(CN(CC2=NCCN2)c2ccccc2)cc1,-2.93% (inactive),
CS(=O)(=O)c1ccc([C@@H](O)[C@@H](CF)NC(=O)C(Cl)Cl)cc1,-8.91% (inactive),
CC(=O)c1ccc2c(c1)N(CCCN(C)C)c1ccccc1S2,-7.25% (inactive),
CCOC(=O)[C@H](CCc1ccccc1)N[C@@H](C)C(=O)N1C(=O)N(C)C[C@H]1C(=O)O,6.25% (inactive),
CCN(CC)CCNC(=O)c1cc(Cl)c(N)cc1OC,0.0192% (inactive),
O=C(O)[C@H](O)c1ccccc1,6.99% (inactive),
C=Cc1c(C)c2cc3[nH]c(cc4nc(cc5nc(cc1[nH]2)C(C)=C5CCC(=O)O)C(CCC(=O)O)=C4C)c(C)c3C=C,-9.91% (inactive),
CC(=O)Oc1ccc(C2(c3ccc(OC(C)=O)cc3)C(=O)Nc3ccccc32)cc1,-1.95% (inactive),
O=c1[nH]cnc2c1ncn2[C@@H]1O[C@H](CO)[C@@H](O)[C@H]1O,-6.12% (inactive),
O=C(O)COc1nn(Cc2ccccc2)c2ccccc12,-3.25% (inactive),
CC(C)(O)c1ccccc1CC[C@@H](SCC1(CC(=O)O)CC1)c1cccc(/C=C/c2ccc3ccc(Cl)cc3n2)c1,4.25% (inactive),
CN1CCC[C@@H]1Cc1c[nH]c2ccc(CCS(=O)(=O)c3ccccc3)cc12,6.83% (inactive),
CSc1ccc2c(c1)N(CCC1CCCCN1C)c1ccccc1S2 (stereo not given),,16.8 µM (active)
Cc1cccc(Nc2cc(Cl)nc(SCC(=O)O)n2)c1C,2.13% (inactive),
